# Only some compounds are listed: those with a hit (about 0.52% of all), similar ones and a draw of the others.
# Vif-A3F inh: inhibitors of Vif-A3F interaction; HeLa A3F-eYFP + Vif (tagged APOBEC3F with the HIV-1 protein that degrades it), YFP fluorescence increase; Potency, µM (top dose mostly 46.1 µM), for the others: at the top dose activity, negative = active; 390,000 compounds, 0.2% hits; note: potency is the fitted concentration of half-maximal effect; % of control where 0% means no effect; nearly all actives have a fitted effect of over 65% in size
#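 HeLa cells stably expressing A3F-eYFP plus Vif, plated and incubated overnight at 37 deg C, then exposed to compounds overnight at 37 deg C. Blocked degradation read as raised yellow fluorescence (Ex 488/Em 500-530).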
# Vif-APOBEC3G blk: blocks the Vif interaction with human APOBEC3G; HeLa A3G-eYFP + Vif (tagged APOBEC3G with the HIV-1 protein that degrades it), YFP fluorescence, overnight; 410,000 compounds, 0.076% hits; Q9HC16; Potency, µM (titrated, usually from 46.1 µM), without a hit: at the highest dose activity, negative = active, usual class: inhibitors; note: potency is the fitted concentration of half-maximal effect; % is set by controls: 0 for no effect and ±100 for the full control effect; nearly all actives have a fitted effect of over 60% in size
# Target sequence (Q9HC16 whole entry, looked up): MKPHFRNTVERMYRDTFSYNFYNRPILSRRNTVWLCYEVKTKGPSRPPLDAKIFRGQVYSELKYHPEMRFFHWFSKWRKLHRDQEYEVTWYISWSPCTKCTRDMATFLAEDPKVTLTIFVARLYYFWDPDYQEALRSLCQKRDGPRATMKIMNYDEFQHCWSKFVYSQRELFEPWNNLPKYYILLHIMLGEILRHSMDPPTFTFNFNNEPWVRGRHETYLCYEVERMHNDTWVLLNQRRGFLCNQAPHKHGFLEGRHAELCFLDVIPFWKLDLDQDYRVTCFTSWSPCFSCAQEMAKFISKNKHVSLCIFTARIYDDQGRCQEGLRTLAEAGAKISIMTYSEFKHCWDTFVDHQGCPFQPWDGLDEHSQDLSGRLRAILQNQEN
#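 Read-out is eYFP fluorescence (Ex 488/Em 500-530) from Vif-expressing HeLa A3G-eYFP cells; more signal means A3G escaped Vif-mediated degradation. Cells plated overnight, compound pinned in, incubated overnight at 37 deg C.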
# PINK1 expr mod: PINK1 expression modulation; 410,000 compounds, 0.2% hits; Potency, µM (highest dose often 76.6 µM), for inactives: top-dose activation (PINK1 increase), actives largely listed as activators; PINK1 immunofluorescence, high-content cytometry, 24 h; active = well fitted activation curve with a large enough effect; inconclusive = small, poorly fitted or top-dose-only effect; cell line not stated here; note: potency is the fitted concentration of half-maximal effect; % of control where 0% means no effect; nearly all actives have a fitted effect of over 65% in size
#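 Stable cell line treated 24 h with compounds at 5 concentrations (CCCP controls), then fixed and immunostained for PINK1 plus nuclear and cell stains; PINK1 immunofluorescence quantified by laser-scanning microplate cytometry.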
# Epigenetic reg: regulators of epigenetic silencing causing reporter derepression in mouse cells; murine LDR cells, GFP reporter derepression, 30 h; Potency, µM (top dose mostly 53.9 µM), inactives show at the top dose GFP activation, most hits filed as activators; 280,000 compounds, 0.2% hits; AID 1865; note: potency is the fitted concentration of half-maximal effect; % of control where 0% means no effect; nearly all actives have a fitted effect of over 60% in size
#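 In this reporter-derepression format, murine cells bearing a silenced integrated CMV-GFP locus incubate with test compound (30 h, 37 C), then are washed and imaged; fluorescent objects of 20–120 um count as induced cells.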
# Parental c127i: parental c127i cell effect of epigenetic modulator hits; shares compounds with Epigenetic reg; Potency, µM, for the others: top-dose fluorescent cell count, most hits filed as activators; mouse c127i parental cells, fluorescent cell count, 30 h; 60 compounds, 20% hits
# HCC4017 tox: reduces HCC4017 lung cancer cell viability among epigenetic modulators. HCC4017 NSCLC viability, CellTiter-Glo ATP luminescence, 72 h. Potency, µM (series often up to 46.1 µM), for inactives: at the top dose activity change, negative = cytotoxicity, usual class: cytotoxic. AID 493071. shares compounds with Epigenetic reg. 45 compounds, 30% hits
# H358 viab: epigenetic modulators: cytotoxicity in H358 lung cancer cells | 45 compounds, 30% hits | Potency, µM (series often up to 46.1 µM), without a hit: top-dose activity change, negative = viability loss, actives largely listed as cytotoxic | H358 NSCLC viability, ATP luminescence, 72 h | shares compounds with Epigenetic reg
# Active calls of the source: *; ? = inconclusive; nt = no result shown. Unless noted, calls come from the whole dose curve; as a rule, active = well fitted curve in the direction sought with a large enough effect; inconclusive = small, poorly fitted or top-dose-only effect, or another doubt; inactive = no such curve, though single readings can be large; an effect the other way counts as inactive or inconclusive.
SMILES,Vif-A3F inh,Vif-APOBEC3G blk,PINK1 expr mod,Epigenetic reg,others
Cc1c(NS(=O)(=O)c2ccccc2)ccc([N+](=O)[O-])c1Cl,6%,-23%,16µM*,nt,
CCCCC/C=C\C/C=C\C/C=C\C/C=C\CCCC(=O)NC1CC1,nt,nt,nt,1%,
Cc1ccc(C)c(NC(=O)Cn2nc(C)c3nn(-c4ccc(Cl)cc4)c(C)c3c2=O)c1,?,1%,0%,0%,
CCCOc1ccc2[nH]cc(C3=CCNCC3)c2n1,nt,nt,nt,-2%,
CCOC(=O)c1ccc(-[n+]2c(-c3ccccc3)cc(-c3ccccc3)cc2-c2ccccc2)cc1,-18%,-9%,?,nt,
O=[N+]([O-])c1ccc(Cl)c(Cl)c1Cl,-4%,1%,0%,nt,
C[C@@H](CO)NC(=O)[C@@H]1C=C2c3cccc4[nH]cc(c34)C[C@H]2N(C)C1,nt,nt,nt,4%,
Oc1ccc(-c2cccnc2)cc1CNC1CN2CCC1CC2 (stereo not given),nt,nt,0%,nt,
CCN(CC)c1ccc2c(c1)oc(=O)c1c(Cl)cc(=O)oc12,25µM*,?,0%,8.9µM*,Parental c127i=32µM*
CCOC(=O)c1cccc(-[n+]2c(-c3ccccc3)cc(-c3ccccc3)cc2-c2ccccc2)c1,3%,1%,25µM*,nt,
COc1ccc(OC)c(N2C(=O)NC(=O)/C(=C\c3ccc([N+](=O)[O-])s3)C2=O)c1,2%,-20%,6%,?,Parental c127i=6%;HCC4017 tox=-9%;H358 viab=-26%
C[C@H]1C[C@@H](C)C(=O)[C@@H]([C@H](O)CC2CC(=O)NC(=O)C2)C1,2%,-5%,-1%,?,Parental c127i=3%
CC(=O)OC1C(=O)[C@]2(C)C(O)CC3OC[C@]3(OC(C)=O)C2[C@@H](OC(=O)c2ccccc2)[C@]2(O)CC(O)C(C)=C1C2(C)C (stereo not given in full),nt,nt,7%,10%,
CCOc1ccc(-c2c(C)n(-c3ccc(OCC)cc3)c3[n+]2CCCCC3)cc1,-24%,6%,10µM*,1%,

# Screening data: PubChem, National Center for Advancing Translational Sciences (NCATS)
